From PubChem BioAssay AID1347071 (National Center for Advancing Translational Sciences (NCATS), 2019)
Hit rate of the full screen: of about 410,000 compounds, about 260 (0.063%) were called active. Entries that show only a call come without a potency. Not shown: some 2% with an inconclusive outcome. Calls follow the shape of the dose curve; as a rule, active = well fitted activation curve with a large enough effect; inconclusive = small, poorly fitted or top-dose-only effect; inactive = no such curve, though single readings can be large or run the other way. Only a selection was taken, and actives are over-represented in it overall.

Assay: qHTS for compounds that reverse cellular toxicity of Amyloid beta (A-beta) peptide in yeast: Primary Screen; also: nearly all actives have a fitted effect of over 55% in size
Settings: yeast expressing A-beta42, growth rescue, OD600, 48 h; series mostly up to 46.1 µM
Text: The A-beta peptide is produced by the processing of the amyloid precursor protein (APP) by two proteases, beta and gamma secretases. […] A-beta42 is regarded as the most amyloidogenic form due to its hydrophobicity; however, precisely how A-beta42 induces neurotoxicity is unclear. To understand further this biology and its potential therapeutic implications for human neurodegenerative disease, a quantitative high-throughput screen for compounds that reverse the cellular toxicity of the A-beta peptide was developed. A yeast based screen was used because it recapitulates the salient feature of protein mis-folding disorder accurately. This cell-based phenotypic screen provides a significant, unbiased advantage by letting the compounds and models inform us which proteins or pathways are most relevant. The ideal chemical candidates would therefore have activity in both our primary yeast and secondary neuronal toxicity assays, as well as in mouse models. They will be valuable tools for dissecting diverse protein homeostasis pathologies and could potentially become the focus for future pre-clinical development. For this luminescence assay, inhibition of A-beta rescues the toxic effect in the yeast cell, resulting in increase of signals and the desired phenotype of "Activator". This screen is run against the Molecular Libraries Small Molecule Repository (MLSMR) and the NCGC Sytravon Library Collection.
NIH Chemical Genomics Center [NCGC]
NIH Molecular Libraries Probe Centers Network [MLPCN]
Assay Submitter (PI): Susan Lindquist, Whitehead Institute, Massachusetts Institute of Technology
[1] Vassar R,et al (1999). Beta-secretase cleavage of Alzheimer's amyloid precursor protein by the transmembrane aspartic protease BACE. Science. 286: 735-741.
[2] Yan R, et al (1999). Membrane-anchored aspartyl protease with Alzheimer's disease beta-secretase activity. Nature. 402: 533-536.
Two and a half microliter / well of yeast growth medium were dispensed in a 1536 assay plate. Compounds were pinned using the Kalypsys robotic system followed by addition of 2.5 uL / well yeast solution. The assay plates were incubated at 30 C. After 48 hr, the absorbance signal at 600 nm was obtained using the PerkinElmer ViewLux plate reader to assess yeast growth. The data was normalized to the positive control of an equimolar mixture of ferric chloride (FeCl3) and clioquinol and to the negative control DMSO.

Q: Which Potency does the source give for `CCOC(=O)c1cnc2c(C)cc(C)cc2c1Nc1ccc(N2CCOCC2)cc1` here?
A: inactive

Q: For `COc1cccc(-n2cc(C(=O)NCc3cccc(Cl)c3)c3ccccc3c2=O)c1`, which Potency is on record?
A: inactive

Q: Which Potency does the source give for `CCOC(=O)c1ccc(NC(=O)Cn2cc(S(=O)(=O)Cc3ccccc3F)c3ccccc32)cc1` here?
A: inactive

Q: For `COc1ccc(OC)c(-c2noc(N3CCN(c4cc(Cl)ccc4C)CC3)n2)c1`, which Potency is on record?
A: inactive

Q: With `CCOc1ccc(CNC(=O)c2cc(=O)[nH]c3ccc(S(=O)(=O)N4CCCCC4)cc23)cc1` as the molecule, how does the Potency read?
A: inactive

Q: With `Cc1ccc(C(=O)Nc2ccc3[nH]c(=O)c(=O)[nH]c3c2)cc1` as the molecule, how does the Potency read?
A: inactive

Q: Which Potency does the source give for `CCc1cccc(C)c1Nc1c(-c2ccc(N(C)C)cc2)nc2ncccn12` here?
A: inactive

Q: Which Potency does the source give for `CCC1CCCCN1C(=O)Cn1c(=O)n(CCCCCC(=O)NCc2ccccc2)c(=O)c2sccc21` (stereo unspecified) here?
A: inactive

Q: For `CCOCCCn1c(SCC(=O)Nc2ccc(CC)cc2)nc2ccccc2c1=O`, which Potency is on record?
A: inactive

Q: For `CC(Sc1oc(-c2ccco2)nc1S(=O)(=O)c1ccc(Br)cc1)c1ccccc1` (stereo unspecified), which Potency is on record?
A: inactive

Q: With `CC1CCCN(S(=O)(=O)c2ccc3[nH]c(=O)cc(C(=O)NCCc4ccc(Cl)cc4)c3c2)C1` (stereo unspecified) as the molecule, how does the Potency read?
A: inactive

Q: With `CCOC(=O)C1CCN(c2csc3ccc(C)cc3c2=O)CC1` as the molecule, how does the Potency read?
A: inactive

Q: For `CCN(C(=O)Cn1cc(S(=O)(=O)N2CCN(c3ccccc3F)CC2)c2ccccc2c1=O)c1ccc(C)c(C)c1`, which Potency is on record?
A: inactive

Q: Which Potency does the source give for `Cc1ccc(-n2nnnc2CNC(=O)c2ccccc2C)cc1C` here?
A: inactive

Q: Which Potency does the source give for `COc1cc(-c2noc(-c3ccc(N4CCCC4)c([N+](=O)[O-])c3)n2)cc(OC)c1OC` here?
A: inactive

Q: Which Potency does the source give for `N#Cc1ccc(-c2nc3c(Cl)cc(C(F)(F)F)cn3c2Cc2ccccc2C(F)(F)F)cc1` here?
A: inactive

Q: For `Cc1cc2n(n1)C(c1cc(C(C)(C)C)c(O)cc1O)Nc1ccccc1-2` (stereo unspecified), which Potency is on record?
A: inactive

Q: Which Potency does the source give for `COc1ccc(NC(=O)NC(C)c2c(-n3cccc3)sc(C)c2C)cc1OC` (stereo unspecified) here?
A: inactive

Q: For `CCOc1ccc(CNCCSc2nnnn2C)cc1`, which Potency is on record?
A: inactive

Q: Which Potency does the source give for `CCOC(=O)c1ccccc1NC(=O)c1nn(-c2ccc(OC)c(Cl)c2)c(=O)c2c1c1ccccc1n2C` here?
A: inactive

Q: Which Potency does the source give for `Cc1ccc(OCCn2c(CNc3ccccc3C)nc3ccccc32)cc1` here?
A: inactive

Q: Which Potency does the source give for `Cc1cc(=O)c2cc(C(=O)Nc3cccc(C)c3C)ccc2[nH]1` here?
A: inactive

Q: For `CCCNc1ncnc2c1c(-c1ccccc1)cn2-c1ccc(OCC)cc1`, which Potency is on record?
A: inactive

Q: With `COC(=O)c1ccc(C2C(C(=O)Nc3ccccc3)=C(C)Nc3nc4ccccc4n32)cc1` (stereo unspecified) as the molecule, how does the Potency read?
A: inactive

Q: With `CN(Cc1ccccc1)C(=O)c1cc2c(=O)n(C)c3ccccc3c2s1` as the molecule, how does the Potency read?
A: inactive

Q: Which Potency does the source give for `COc1ccc(Cn2c(C(=O)O)c(CNCc3cccc(OC)c3)c3ccc(C)cc32)cc1` here?
A: inactive

Q: For `C=Cc1ccc(Cn2c(C(=O)OC)cc3sc(C)cc32)cc1`, which Potency is on record?
A: inactive

Q: With `CCS(=O)(=O)N1CCc2cc(C(=O)NCc3ccc(OC)cc3)ccc21` as the molecule, how does the Potency read?
A: inactive

Q: For `Cc1ccc2sc(N(Cc3cccnc3)C(=O)C3COc4ccccc4O3)nc2c1C` (stereo unspecified), which Potency is on record?
A: inactive

Q: Which Potency does the source give for `Cc1ccc(C)c(Nc2nnc(-c3ccc(C)c(S(=O)(=O)N4CCCCC4)c3)c3ccccc23)c1` here?
A: inactive

Q: For `CCCc1nc2c3ccccc3ccn2c1Cc1ccccc1C(F)(F)F`, which Potency is on record?
A: inactive

Q: For `O=C(CSc1nnc(-c2ccccc2F)o1)Nc1cccc(C(F)(F)F)c1`, which Potency is on record?
A: inactive

Q: For `Cc1ccc(Cl)cc1N1CCN(C(=O)c2cccn3c(=O)c4cc(Cl)ccc4nc23)CC1`, which Potency is on record?
A: inactive

Q: For `COc1cc2nc(SCc3ccc(F)cc3)n3nc(CCn4c(C)nc5ccccc54)nc3c2cc1OC`, which Potency is on record?
A: inactive

Q: For `CC(C)CC(=O)N/C(N)=N/c1nc2ccccc2s1`, which Potency is on record?
A: 11.2 µM (active)

Q: Which Potency does the source give for `COc1ccc(-c2cccc(NS(=O)(=O)c3cc(C)c(OC)c(C)c3C)c2)nn1` here?
A: inactive

Q: For `O=C(CCC1N=C2c3ccccc3N=C(SCc3ccccc3F)N2C1=O)NCCc1ccccc1` (stereo unspecified), which Potency is on record?
A: inactive

Q: For `Cc1cc(C)cc(-n2ccnc2SCC(=O)Nc2nc3ccccc3s2)c1`, which Potency is on record?
A: inactive

Q: With `COc1cccc(CNCc2c(C(=O)O)n(Cc3ccc(C)cc3)c3cc(C)ccc23)c1OC` as the molecule, how does the Potency read?
A: inactive

Q: With `COc1cc(CNCCSc2nnnn2C)ccc1OCc1ccc(Cl)cc1Cl` as the molecule, how does the Potency read?
A: inactive

Q: Which Potency does the source give for `CC(C)S(=O)(=O)c1oc(-c2ccc(F)cc2)nc1S(=O)(=O)c1ccc(F)cc1` here?
A: inactive

Q: For `COc1ccc(-c2nc3ccccc3o2)cc1NC(=O)c1cc([N+](=O)[O-])ccc1N1CCOCC1`, which Potency is on record?
A: inactive

Q: For `CCOc1ccc(CNC(=O)c2cccc(Nc3nc4ccccc4n4nnnc34)c2)cc1OC`, which Potency is on record?
A: inactive

Q: Which Potency does the source give for `Cc1nn(CC(=O)NCCc2ccccc2)c(=O)c2c1sc1ccccc12` here?
A: inactive

Q: For `Cc1ccc(C2c3[nH]c4ccccc4c3CCN2C(=O)c2cccc(C)c2)cc1` (stereo unspecified), which Potency is on record?
A: inactive

Q: With `O=C(CSc1nccc(=O)[nH]1)Nc1ccc(N2CCOCC2)c(Cl)c1` as the molecule, how does the Potency read?
A: inactive

Q: For `CCOC(=O)c1ccc(N2C(=O)c3n[nH]c(-c4ccco4)c3C2c2ccc(O)cc2)cc1` (stereo unspecified), which Potency is on record?
A: inactive

Q: Which Potency does the source give for `COc1ccccc1NC(=O)c1sc2nc(C)c(C(=O)Nc3ccc(Cl)cc3)c(-c3ccc(Br)cc3)c2c1N` here?
A: inactive

Q: Which Potency does the source give for `Cn1c(=O)n(Cc2c(F)cccc2Cl)c(=O)c2c1nc1n2CCN1c1ccc(F)cc1` here?
A: inactive

Q: For `O=C(NC1(C(F)(F)F)N=C(c2ccccc2)N(C2CCCCC2)C1=O)c1ccccc1F` (stereo unspecified), which Potency is on record?
A: inactive

Q: With `O=C(Nc1c(C(=O)N2CCN(c3ccc(F)cc3)CC2)oc2ccccc12)c1ccco1` as the molecule, how does the Potency read?
A: inactive

Q: For `COc1cccc(C(=O)NC2(C(F)(F)F)C(=O)Nc3c2c(=O)[nH]c(=O)n3-c2ccc(C)cc2)c1` (stereo unspecified), which Potency is on record?
A: inactive

Q: For `O=C(NC1CC(=O)N(c2ccc(Cl)cc2)C1)C1CCCC1` (stereo unspecified), which Potency is on record?
A: inactive

Q: For `Cc1ccc(-c2nc3ccccn3c2Nc2c(C)cccc2C)o1`, which Potency is on record?
A: inactive

Q: Which Potency does the source give for `CCOc1ccc(C(=O)NC(=S)Nc2ccc(N3CCOCC3)c(Cl)c2)cc1[N+](=O)[O-]` here?
A: inactive

Q: With `CCCN(CCC)C(=O)C1CCCN(c2ncnc3c2nc2n3CCCCC2)C1` (stereo unspecified) as the molecule, how does the Potency read?
A: inactive

Q: For `CCOc1ccccc1NC(=O)CSc1ncc(S(=O)(=O)c2ccc(C(C)(C)C)cc2)c(=O)[nH]1`, which Potency is on record?
A: inactive

Q: For `Cc1ccc(C)c(N2CCN(CCCNC(=O)Nc3ccc(Cl)cc3)CC2)c1`, which Potency is on record?
A: inactive

Q: For `Cc1ccc(C)c(Cn2c(=O)n(CCC(=O)NCc3ccc4c(c3)OCO4)c(=O)c3sccc32)c1`, which Potency is on record?
A: inactive

Q: With `Cc1c(NC(=O)C(C)(C)C)cccc1-c1nc2ccccc2s1` as the molecule, how does the Potency read?
A: inactive

Q: Which Potency does the source give for `COc1ccc(CNC(=O)Cn2nnc(-c3ccccc3F)n2)cc1` here?
A: inactive
